Laboratory results taken from PubChem BioAssay (NCI).
“And” between values parts separate entries of the source, which are not always exact repeats. Equal entries are not always repeated. The panel holds about 83,000 compounds, 20% with a hit somewhere; the sample as a whole holds those more often.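 Testing used 96-well plates and a 48-hour single-concentration exposure. Example: -40 means 40% of the starting cells died.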 The source made the active and inactive calls.

Test system: MOLT-4 leukemia
Test: NCI-60 one-dose screen, 48 h (100 = growth as untreated, 0 = no growth, -100 = all killed)
Details: 1 µM
Method: Growth inhibition of the MOLT-4 human tumor cell line is measured as a screen for anti-cancer activity. Cells are grown in 96 well plates and exposed to the test compound for 48 hours. Compounds are tested at a single concentration, which is 10^-5 M for most compounds. The reported endpoint is percent growth (GI% or GIPRCNT), where numbers from 0 - 100% represent growth inhibition, and numbers from -100% - 0 represent cell death. For example, a value of 40 represents 60% growth inhibition. A value of 0 means no net growth occurred over the course of the experiment. A value of -40 indicates 40% of cells at the beginning of the experiment died by the end of the experiment. A value of -100 means all cells are dead at the end of the experiment.
NCI-60 Human Tumor Cell Lines Screen was performed using the standard one-dose NCI protocol, which is described in more detail at https://dtp.cancer.gov/discovery_development/nci-60/default.htm.
Compounds with GIPRCNT values below 10 were considered active. Activity score was based on GIPRCNT using the following formula: […]
Score is 0 for GIPRCNT values of 100 or above, 50 for GIPRCNT values of 0, and 100 for GIPRCNT values of -100.

Row | SMILES | growth
1 | CNC(=O)c1cc(Oc2ccc(CC(=O)Nc3cc(C(C)(C)C)nn3C)cc2)ccn1 | 78% (inactive)

Same assay, conditions: 10 µM

Row | SMILES | growth
2 | Cc1[nH]c(-c2nc3ccccc3[nH]2)c(C)c1C(=O)NC(C)C1CCCCC1 (stereo not given) | 72.4% (inactive)
3 | CNC(=O)c1cc(Oc2ccc(CC(=O)Nc3cc(C(C)(C)C)nn3C)cc2)ccn1 | -64.3% (active)
4 | CC(C)(C)c1cc(NC(=O)Cc2ccc(-c3cnc4cc(-c5cnn(CCN6CCOCC6)c5)ccc4n3)cc2)no1 | 13.8% (inactive)

Same assay, conditions: 10 µM unless noted

Row | SMILES | growth
5 | NC(=O)C1CC2C=CC1C2 (stereo not given) | 103% (inactive) and 102% (inactive)
6 | N=C1N=C(N)CS1 | 99.1% (inactive)
7 | CN(C)CCCNC1=C(Cl)C(=O)c2ccccc2C1=O | 57% (inactive) and 79.3% (inactive)
8 | C1CCCCNCCC1 | 110% (inactive)
9 | CCOc1ccc2nc3cc(N)ccc3c(N)c2c1 | 34.9% (inactive) and 25.3% (inactive)
10 | O=[N+]([O-])c1ccccc1N(S(=O)(=O)c1ccccc1)S(=O)(=O)c1ccccc1 | -13.5% (active) and 103% (inactive)
11 | CCOC(=O)C(CNc1ccccc1)C(=O)OCC | 98.5% (inactive)
12 | Nc1ccc(N=Nc2ccc(S(=O)(=O)O)cc2)cc1S(=O)(=O)O | 108% (inactive) and 117% (inactive)
13 | O=C1NC(=O)C2(CCc3ccccc32)N1 (stereo not given) | 101% (inactive) and 83.3% (inactive)
14 | CC1CCCC(=O)O1 (stereo not given) | 99.5% (inactive) and 106% (inactive)
15 | O=C(O)C1(C(=O)O)CCC1.[NH2-].[NH2-].[Pt+2] | 113% (inactive) and 67% (inactive)
16 | COc1ccc2c(=O)cc(-c3ccccc3)[nH]c2c1 | 26.9% (inactive) and 6.72% (active)
17 | COc1ccc(CCN(C)CCCC(C#N)(c2ccc(OC)c(OC)c2)C(C)C)cc1OC (stereo not given) | 72.9% (inactive) and 83.8% (inactive) and 95.8% (inactive)
18 | CN1CCN(Cc2occc(=O)c2O)CCN(C)CCN(Cc2occc(=O)c2O)CC1 | 97.2% (inactive) and 47.9% (inactive)
19 | Cc1ncsc1CCO | 105% (inactive) and 116% (inactive)
20 | COC(=O)[C@H]1CCCN1C(=O)C1CCCN1C(=O)[C@@H](Cc1ccccc1)NC(=S)Nc1cc(C(F)(F)F)cc(C(F)(F)F)c1 (stereo not given in full) | 91.3% (inactive) and 42.9% (inactive)
21 | CN(Cc1ccccc1)Cc1ccccc1 | 122% (inactive)

Row | SMILES | growth
22 | CCCCCN(CCCCC)CC(O)c1cc2c(c3ccccc13)CCCC2 (stereo not given) | 41.7% (inactive) and 61.7% (inactive)
23 | Nc1cc2c(cc1N)-c1ccccc1C2 | 57.3% (inactive) and 79.8% (inactive)
24 | Cn1c(=O)n(-c2ccc(C(C)(C)C#N)cc2)c2c3cc(-c4cnc5ccccc5c4)ccc3ncc21 | -5.74% (active) and -20.5% (active)
25 | CCN(CC)CCCC(C)Nc1cnc(C(=O)Nc2cc(F)cc3cccnc23)cn1 (stereo not given) | 22% (inactive) and 10.4% (inactive)
26 | CC(=O)C(/C=N/C(N)=O)=C(/C)O | 111% (inactive)
27 | Nc1nc(SC/C=C/CCl)c2[nH]cnc2n1 | 97.1% (inactive) and 76.3% (inactive)
28 | O=C(CN1CCOCC1)N1CCOCC1 | 97.9% (inactive) and 103% (inactive)
29 | N#C/C(=C1C=C/C(=N/O)C(Br)=C/1)c1ccccc1 | 18.5% (inactive)
30 | CCN(CC)CCC(CNc1c2ccc([N+](=O)[O-])cc2nc2cc(OC)c(OC)cc12)c1ccccc1 (stereo not given) | 5.7% (active)
31 | Clc1ccc(SSc2ccc(Cl)cc2)cc1 | 98.6% (inactive)
32 | Cc1c(Cl)cccc1NCN1C(=O)c2ccccc2C1=O | 116% (inactive)
33 | NC(=S)NS(=O)(=O)c1ccc(N)cc1 | 101% (inactive)
34 | Oc1c(Cl)cc(Cl)cc1Sc1cc(Cl)cc(Cl)c1O | 38.7% (inactive) and 16.2% (inactive) and 91% (inactive)
35 | COc1ccc(/C(C#N)=C/c2ccccn2)cc1 | 96.7% (inactive) and 103% (inactive)
36 | O=C(N/N=C/c1ccc2c(c1)OCO2)c1ccncc1 | 133% (inactive)
37 | O=C(N/N=C/c1ccccc1)N/N=C/c1ccccc1 | 91.8% (inactive) and 113% (inactive)

Same assay, conditions: 30 µM

Row | SMILES | growth
38 | CNC(=O)c1cc(Oc2ccc(CC(=O)Nc3cc(C(C)(C)C)nn3C)cc2)ccn1 | 65.6% (inactive)
39 | CC(C)(C)c1cc(NC(=O)Cc2ccc(-c3cnc4cc(-c5cnn(CCN6CCOCC6)c5)ccc4n3)cc2)no1 | 10.8% (inactive)

Same assay, conditions: 100 µM

Row | SMILES | growth
40 | Cc1[nH]c(-c2nc3ccccc3[nH]2)c(C)c1C(=O)NC(C)C1CCCCC1 (stereo not given) | -51.3% (active)
